Compound activity from PubChem BioAssay.
TDP1 block: TDP1 (human) enzyme inhibition; Q9NUW8; recombinant TDP1, AlphaScreen DNA substrate cleavage; Potency, µM (top dose mostly 130 µM), usual class: inhibitors; actives 0.28% (n = 350,000); AID 485290; also: nearly all actives have a fitted effect of over 40% in size
Target sequence (Q9NUW8 whole entry, looked up): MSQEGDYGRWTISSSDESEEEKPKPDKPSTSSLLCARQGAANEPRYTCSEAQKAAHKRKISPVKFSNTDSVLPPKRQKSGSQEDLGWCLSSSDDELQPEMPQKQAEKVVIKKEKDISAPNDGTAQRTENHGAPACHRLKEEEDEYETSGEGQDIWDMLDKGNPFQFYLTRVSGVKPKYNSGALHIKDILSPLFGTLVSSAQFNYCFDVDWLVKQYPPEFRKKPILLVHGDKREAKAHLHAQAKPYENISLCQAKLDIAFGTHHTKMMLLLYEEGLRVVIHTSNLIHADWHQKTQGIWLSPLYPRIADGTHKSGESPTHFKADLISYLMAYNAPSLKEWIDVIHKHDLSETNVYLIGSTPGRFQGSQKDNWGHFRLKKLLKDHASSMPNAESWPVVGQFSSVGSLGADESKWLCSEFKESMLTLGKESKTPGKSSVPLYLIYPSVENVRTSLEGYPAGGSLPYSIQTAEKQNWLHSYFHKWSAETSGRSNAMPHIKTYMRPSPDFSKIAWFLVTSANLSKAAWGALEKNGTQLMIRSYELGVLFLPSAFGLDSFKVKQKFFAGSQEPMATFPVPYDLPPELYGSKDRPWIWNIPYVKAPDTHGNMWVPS
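Compounds were preincubated with Tdp1 (1 nM final) for 15 min at room temperature before substrate (15 nM final) started a 5 min reaction; beads (10 ug/ml final) were then added for 10 min before AlphaScreen detection.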
Gal4-VP16 FLuc: counter-screen for ROR gamma inhibitors: Gal4-VP16 reporter; Drosophila S2 Gal4-VP16 UAS-luciferase, luminescence, 20 h; AID 2546; Potency, µM (doses to about 53.6 µM), hits mostly inhibitors; actives 3.5% (n = 310,000);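 also: Gal4-VP16 expression switched on by copper sulfate through the metallothionein promoter; nearly all actives have a fitted effect of over 50% in size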
RORg inh: inhibitors of mouse ROR gamma transcriptional activity | P51450 | Drosophila S2 Gal4-RORgamma UAS-luciferase reporter, 20 h | Potency, µM (series often up to 53.6 µM), usual class: inhibitors | actives 5.4% (n = 310,000); also: nearly all actives have a fitted effect of over 60% in size
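Luminescence from a UAS-regulated Photinus luciferase reporter in stably transfected Drosophila Schneider cells is measured; decreased signal marks ROR gamma inhibition. Fusion expression is induced by 700 uM copper sulfate for 20 hr.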
DT40 TDP1 CPT: growth inhibition of DT40 Tdp1-/-;hTDP1 cells with camptothecin (screen for TDP1 inhibitors) | chicken DT40 Tdp1-/-;hTDP1 cells + 20 nM CPT, ATP luminescence, 48 h | Potency, µM (highest dose often 46.2 µM), most hits filed as inhibitors | actives 12% (n = 420,000); also: nearly all actives have a fitted effect of over 55% in size
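Chicken DT40 Tdp1-/- cells stably complemented with human TDP1 were seeded at 400 cells/well in medium containing 20 nM camptothecin, exposed to pin-transferred compounds, and grown at 37 °C for at least 48 hr. Viability was read as ATP luminescence.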
TDP1 cell noCPT: qHTS for Inhibitors of human tyrosyl-DNA phosphodiesterase 1 (TDP1): qHTS in cells in absence of CPT; actives 15% (n = 420,000); DT40 Tdp1-/- hTDP1 cells, no CPT, ATP luminescence, 48 h; AID 686978, 2013; Potency, µM (series often up to 46.2 µM), hits mostly inhibitors; also: nearly all actives have a fitted effect of over 55% in size
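Readout: luminescence from CellTiter-Glo after 30 min in the dark at RT. Cells: DT40 Tdp1-/- with stable hTDP1, 400/well. Exposure: compounds alone, ≥48 hr, 37 °C.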
A number is an active result; 0 = inactive; ? = inconclusive; - = no result shown; ! = not confirmed by another sample; [ ] = another dose, or the depositor's remark. Shown are actives, neighbours in structure and some others; about 19% of the full set was active somewhere. Calls follow the shape of the dose curve; as a rule, active = well fitted curve in the direction sought with a large enough effect; inconclusive = small, poorly fitted or top-dose-only effect, or another doubt; inactive = no such curve, though single readings can be large; an effect the other way counts as inactive or inconclusive.

SMILES	TDP1 block	Gal4-VP16 FLuc	RORg inh	DT40 TDP1 CPT	TDP1 cell noCPT
COc1ccc(-c2nc(NC(=O)c3ccc(OCC(=O)Nc4ccc(F)cc4)c(OC)c3)sc2C)cc1	0	20µM	?	?	18µM
Cc1ccc2c(c1)-c1onc(C(=O)N3CCN(c4cccc(C)c4C)CC3)c1CO2	0	-	-	-	-
COc1ccc(CN(C)C(=O)Cc2ccc(S(=O)(=O)N3CCOCC3)s2)cc1OC	0	-	-	0	?
CSc1nc(O)c(C(c2ccccc2Cl)c2c(O)nc(SC)[nH]c2=O)c(=O)[nH]1	-	-	-	0	0
Cc1cc(C(=O)Nc2cccc(-c3ccc(N4CCOCC4)nn3)c2)ccc1[N+](=O)[O-]	-	-	-	?	26µM
CCOc1ccc(-c2nc(SCC(=O)Nc3cc(F)ccc3F)n3[nH]c(=O)cc3n2)cc1	-	-	-	0	0
C[C@]12c3[nH]c4cc(-c5ccco5)ccc4c3CCN1C(=O)[C@@H](CC(=O)NCC13CC4CC(CC(C4)C1)C3)C[C@@H]2C(=O)N1CCCCC1	0	-	-	5.17µM	6.51µM
CS(=O)(=O)N1CCN(C(=O)c2ccc(-c3ccccc3)cc2)CC1	0	0	0	0	0
CS(=O)(=O)c1ccc(C(=O)N2CCN(S(=O)(=O)c3ccc(C4CCCCC4)cc3)CC2)cc1	-	-	-	?	0
OCCN(Cc1ccccc1)C(=S)Nc1ccc(Cl)cc1Cl	0	?	?	?	?
Oc1ccc(/C=N\Nc2cc(N3CCOCC3)nc(N3CCOCC3)n2)c(O)c1	0	0	0	20.6µM	16.4µM
Cc1nc(-c2coc3cc(OCC(=O)O)ccc3c2=O)cs1	0	6.3µM	7.1µM	?	?
O=[N+]([O-])c1ccccc1/C=C1\C=Cc2ccccc21	-	-	-	0	0
CC(C)CCNC(=O)c1cc2cc(S(=O)(=O)N3CCCCC3)ccc2n1C	0	-	-	?	?
Cc1ccc(NC(=O)C2CCN(S(=O)(=O)c3ccc4c(c3)CC(C)N4C(=O)C3CCC3)CC2)nc1 (stereo not given)	0	0	?	16µM	?
Cc1ccc(C(=O)CC2(O)C(=O)N(Cc3ccccc3Cl)c3ccccc32)o1 (stereo not given)	0	0	0	?	10.3µM
CCc1c(C(=O)Nc2nnc(C3CC3)s2)csc1C	0	0	0	0	0
O=C(COc1ccccc1Br)Nc1ccc2c(c1)OCCCO2	0	0	18µM	0	0
COc1ccc2cc3cc(C(=O)NC(C)C)oc3nc2c1	0	0	0	0	0
CCC(NC(=O)C1CCC1)c1ccc(C)cc1 (stereo not given)	0	0	0	0	0
CCn1nnc(NC(=O)c2cccnc2)n1	0	0	0	0	0
CCOC(=O)c1nn(-c2cccc(OC)c2)c2nc(CC)c(C#N)c(=O)n12	0	0	0	0	0
O=C(NC1CCCC1)NS(=O)(=O)c1ccccc1Cl	0	0	0	0	0
Nc1ccc(Nc2ccc([N+](=O)[O-])cc2[N+](=O)[O-])cc1	0	0	0	?	0
CC1=CC(=O)c2ccccc2C1=O	0	7.9µM	11µM!	8.2µM	4.6µM
SMILES	TDP1 block	Gal4-VP16 FLuc	RORg inh	DT40 TDP1 CPT	TDP1 cell noCPT
O=C(Nc1ccc2nc3n(c(=O)c2c1)CCCC3)c1cc([N+](=O)[O-])ccc1F	0	0	0[10 µM]	2.1µM	1.8µM
CCc1ccc2nc(N(CCCN(C)C)C(=O)c3ccc(S(=O)(=O)N4CCc5ccccc5C4)cc3)sc2c1	0	?	?	5.2µM	5.2µM
CC(C)C(=O)NC(c1ccccc1Cl)c1c(O)ccc2ccccc12 (stereo not given)	0	0	0	?	0
Cc1ccc(OCc2nnc(SCc3cc(=O)[nH]c4ccccc34)n2-c2ccccc2)cc1	0	0	?	?	23µM
CCCC(=O)NC(=S)Nc1ccc(C(C)=O)cc1	0	?	16µM	0	0
CSc1ccccc1NC(=O)Nc1cccc2ccccc12	0	0	0	0	0
Cc1cc(C(=O)CSc2nc3ccccc3[nH]2)c(C)n1C	0	0	?	?	?
COc1cc(OC)c(NC(=O)CSCc2nc(-c3ccc(OC)c(OC)c3)no2)cc1Cl	0	-	-	?	?
Fc1ccccc1/C=C1\CCCC2=C1NC(=S)NC2c1ccccc1F (stereo not given)	0	11µM	2.5µM	?	?
COc1ccc(N2CCN(C(=O)c3cn(C4CCCCC4)c(=O)c4c3c3ccccc3n4C)CC2)cc1	0[12.3 µM]	-	-	23.1µM	20.6µM
COc1ccc(C2=C(C(C)=O)Sc3nnc(-c4ccccc4)n3N2C(C)=O)cc1	0	-	-	?	0
CN(C)CCOC1(Cc2ccc(F)cc2)CCC(C(C)(C)C)CC1 (stereo not given)	-	-	-	?	18µM
O=C(CNS(=O)(=O)c1ccccc1)OCC(=O)c1ccc([N+](=O)[O-])cc1	0	?	0	21µM	?
O=C(CCc1ccc(S(=O)(=O)N2CCOCC2)cc1)Nc1c(F)cccc1F	0	-	-	0	0
CCc1nc2ccc(C(=O)N3CCN(c4ccc([N+](=O)[O-])cc4)CC3)cc2nc1CC	0	0	0	16.4µM	?
Cc1cccc(CNC(=O)C2CCCN(S(=O)(=O)c3cn(C)cn3)C2)c1 (stereo not given)	0	-	-	0	0
NC(=O)c1nsc(C(=O)N(Cc2ccco2)C(C(=O)NCc2ccccc2)c2ccc(O)cc2)c1N (stereo not given)	0	0	?	?	12µM
Cc1ccc(S(=O)(=O)N2CCC[C@H]2C(=O)OCc2nc3ccccc3s2)cc1	-	-	-	0	?
COCC(C)n1c(C)cc(C(=O)CSc2nnc(Nc3ccccc3F)s2)c1C (stereo not given)	0	0	?	23µM	?
O=C1CCCC2=C1C1(CCCCC1)N=C(Nc1nc3ccccc3s1)N2	0	0	0	18µM	?
CC(=O)Nc1ccc(-c2nnc(SCC(=O)c3ccc([N+](=O)[O-])cc3)o2)cc1	0	-	-	-	-
Cc1ccc(-n2c(=S)sc3c(=O)n(-c4ccccc4C)c(SCC(=O)O)nc32)cc1C	-	0	0	0	0
COc1cccc(CNc2nc3cc(C(C)=C(C)C)sc3c(=O)n2C)c1	-	-	-	18.4µM	?
CC(C)OC(=O)N(C)C[C@@H]1OCc2cn(nn2)CCCC(=O)N([C@@H](C)CO)C[C@H]1C	-	-	-	0	0
Fc1ccc(CNc2nc(-c3ccccc3)cc(C(F)(F)F)n2)cc1	0	-	-	20.6µM	?
SMILES	TDP1 block	Gal4-VP16 FLuc	RORg inh	DT40 TDP1 CPT	TDP1 cell noCPT
C[C@@H]1CN([C@H](C)CO)C(=O)CCCn2nncc2CO[C@H]1CN(C)C(=O)OCc1ccccc1	-	-	-	0	0
O=C(NCCC1CCCCN1S(=O)(=O)c1cccs1)C(=O)Nc1ccccc1F (stereo not given)	0	-	-	?	23µM
CCOc1ccc(CNC(=O)Cn2c(=O)c3cccn3c3ccc(F)cc32)cc1OC	0	-	-	0	0
COc1ccc(Cl)cc1NC(=O)CSc1nc(=O)n(CCN(C)C)c2c1CCCC2	-	-	-	16µM	?
Cc1ccc(SCc2ccc(C(=O)Nc3ccccc3Br)cc2)cc1	0	0	0	0	?
O=C(COC(=O)c1cccs1)NCc1ccco1	44.7µM	0	0[10 µM]	0	0
CCOC(=O)C(c1ccccc1)C(Nc1ccc(Cl)c(Cl)c1)c1ccccn1 (stereo not given)	0	?	0	?	9.2µM
